The text below walks through data of PubChem BioAssay AID489039 (National Center for Advancing Translational Sciences (NCATS), 2010).

Several values for one entry are separate records, joined by “and”; a condition that tells them apart may be missing. Equal values may be shown once. Inconclusive results are not listed. A number with no mark means an inactive call. Activity calls are given as the source filed them. Calls follow the shape of the dose curve; as a rule, active = well fitted inhibition curve with a large enough effect; inconclusive = small, poorly fitted or top-dose-only effect, or effect the other way; inactive = no such curve, though single readings can be large or run the other way.

The assay has as its target Nuclear receptor ROR-alpha (Homo sapiens) (UniProt P35398). As to the kind of experiment: ROR alpha selectivity assay for inhibitors of ROR gamma transcriptional activity. Particulars: Drosophila S2 Gal4-RORalpha UAS-luciferase, 20 h; series mostly up to 92.2 µM. From the text: NIH Molecular Libraries Probe Production Network [MLPCN] NIH Chemical Genomics Center [NCGC] MLPCN Grant: R03 DA026211-01 Assay Provider: Dan Littman, New York University Assay Overview: The retinoic acid-related orphan receptor (ROR) gamma is a transcription factor that has a central role in the differentiation of Th17 cells, a subset of T helper cells that secrete the inflammatory cytokines IL-17A, IL-17F, and IL-22. Th17 cells have been implicated in graft versus host disease, autoimmune disease and asthma. RORgamma is induced in naive T helper cells in the presence of TGF-beta combined with IL-6, IL-21, or IL-23, and thereafter directs the expression of the Th17 lineage cytokines. To identify nonselective inhibitors, a Drosophila Schneider cell line was stably transfected with two vectors: a gene expressing a fusion of the Gal4 DNA binding domain and the transactivation domain of the ROR alpha, under the control of the metallothionine promoter and a Photinus luciferase reporter regulated by the Gal4 binding site enhancer, UAS. […] Small molecule inhibitors that inhibit RORgamma and RORalpha, or components common to both, will be active in both assays and thus scored as nonselective.
Assay Protocol Summary: For screening, 600 cells in 4 uL/well were dispensed into white solid 1536-well plates (Grenier) using a solenoid-based dispenser. Following transfer of 23 nL compound or DMSO vehicle by a pin tool, the plates were incubated 1 hr at ambient temperature, and 1 uL/well copper sulfate (700 uM final concentration) was added. The plates were centrifuged 15 s at 1000 RPM and incubated 20 hr at ambient temperature. After addition of 1.5 uL Photinus luciferase detection reagent, the plates were incubated 10 min at ambient temperature and then read by an ViewLux (Perkin Elmer) to detect luminescence.
For `O=C(/C=C/c1ccc(S(=O)(=O)N2CCOCC2)cc1)NC(=S)Nc1ccc(N2CCOCC2)cc1`, the Potency was 14.4 µM (active).

On to `COc1cc(O)c(C(CC(=O)NCC2CCCCC2)c2ccc3c(c2)OCO3)c(OC)c1` (stereo not given), for which the Potency entry is “inactive”.

Take `COc1cc(O)c(C(CC(=O)N2CCCC(C)C2)c2ccc3ccccc3c2)c(OC)c1` (stereo not given): the Potency entry was “inactive”.

In the case of `COc1cc(O)c(C(CC(=O)N2CCCC(C)C2)c2ccccc2)c(OC)c1` (stereo not given), the Potency entry was “inactive”.

Consider `COc1cc(O)c(C(CC(=O)N2CCCC(C)C2)c2ccc(-c3ccccc3)cc2)c(OC)c1` (stereo not given), for which the Potency result was “inactive”.

Regarding `COc1ccc(-c2c[n+]3c(n2-c2ccc(C)cc2)CCCCC3)cc1`, the Potency was 10.2 µM (active).

Take `COc1cc(O)c(C(CC(=O)N2CCCC2)c2ccc3c(c2)OCO3)c(OC)c1` (stereo not given): the Potency entry is “inactive”.

On to `COc1cc(O)c(C(CC(=O)N2CCC(c3ccccc3)CC2)c2ccc3c(c2)OCO3)c(OC)c1` (stereo not given), for which the Potency result was “inactive”.

In the case of `CCOC(=O)Cn1c(CN2CCc3ccccc3C2)nc2c1c(=O)n(C)c(=O)n2C`, the Potency was 16.2 µM (active).

Regarding `CCOc1cccc(-c2cc(-c3n[nH]c(=S)n3CC)c3ccccc3n2)c1`, the Potency is 7.24 µM (active) and 18.2 µM (active).

For the molecule `Cc1ccc(C)c(/C=N/n2cc(-c3ccccc3)[nH]c2=S)c1`, the Potency was 0.911 µM (active).

For `COCC1CCCN(C(=O)CC(c2ccc3c(c2)OCO3)c2c(O)cc(OC)cc2OC)C1` (stereo not given), the Potency entry is “inactive”.

In the case of `COC(=O)c1ccc(OCC(=O)c2ccc(O)cc2O)cc1`, the Potency is 0.0575 µM (active).

For the molecule `COc1ccccc1C(CC(=O)N1C[C@H](C)C[C@H](C)C1)c1ccccc1` (stereo not given in full), the Potency is 51.2 µM (active).

`Cc1nn(-c2cc(C)c3ccccc3n2)c2c1C1C(C2)C1(C)C` (stereo not given): the Potency was 8.12 µM (active).

Turning to `CCOC(=O)C1CCN(CC(=O)Nc2cc(C)nn2-c2nc3ccccc3s2)CC1`, the Potency is 20.4 µM (active).

As to `COc1cc(O)c(C(CC(=O)N2CC(C)NC(C)C2)c2ccc3c(c2)OCO3)c(OC)c1` (stereo not given), the Potency entry was “inactive”.

`COc1cc(C)nc(-n2nc(C)cc2OC)n1`: the Potency is 8.12 µM (active).

`COc1cc(O)c(C(CC(=O)Nc2cccc3ccccc23)c2ccc3c(c2)OCO3)c(OC)c1` (stereo not given): the Potency result was “inactive”.

Take `COc1cc(O)c(C(CC(=O)N2CCCC(C)(C)C2)c2ccc3c(c2)OCO3)c(OC)c1` (stereo not given): the Potency result was “inactive”.

Regarding `COC(=O)Cn1c(CN2CCc3ccccc3C2)nc2c1c(=O)n(C)c(=O)n2C`, the Potency was 18.2 µM (active).

Turning to `CC(C)(C)c1ccc([S+](=O)([O-])Nc2ccccc2C(O)(C(F)(F)F)C(F)(F)F)cc1`, the Potency was 18.2 µM (active).

Turning to `Cc1cccc(C(CC(=O)NCc2ccco2)c2ccccc2)c1O` (stereo not given), the Potency result was “inactive”.

Consider `CC1CCCN(C(=O)CC(c2ccccc2)c2ccc(O)cc2)C1` (stereo not given), for which the Potency entry was “inactive”.

For `COc1cc(O)c(C(CC(=O)N2CCCC(C)C2)c2ccccc2OC)c(OC)c1` (stereo not given), the Potency result was “inactive”.

On to `CC(C)(C)c1ccc(-c2noc(CCC(=O)Nc3cccnc3)n2)cc1`, for which the Potency is 0.0457 µM (active).

With `COc1ccc(C(CC(=O)N2CCCC(C)C2)c2c(O)cc(OC)cc2OC)cc1` (stereo not given), the Potency entry is “inactive”.

Regarding `COCOc1cc(OC)cc(OC)c1C(CC(=O)N1CC(C)CC(C)C1)c1ccc2c(c1)OCO2` (stereo not given), the Potency entry is “inactive”.

For the molecule `COc1cc(O)c(C(CC(=O)N2CCCC(C)C2)c2ccc(C(C)C)cc2)c(OC)c1` (stereo not given), the Potency is 36.3 µM (active).

Take `COc1cc(OC)c(C(c2ccccc2)C(C)(C)C(=O)N2CC(C)CC(C)C2)c(OC)c1` (stereo not given): the Potency is 16.2 µM (active).

For the molecule `COc1cc(O)c(C(CC(=O)N2CCC(C)CC2)c2ccc3c(c2)OCO3)c(OC)c1` (stereo not given), the Potency entry was “inactive”.

On to `O=C(CCCN1C(=O)/C(=C/c2ccccc2Cl)SC1=S)Nc1cccnc1`, for which the Potency is 1.82 µM (active).

Consider `CCNC(=O)CCc1nc(-c2ccc(C(C)(C)C)cc2)no1`, for which the Potency was 0.162 µM (active).

As to `COc1cc(O)c(C(CC(=O)NC2CCCc3ccccc32)c2ccc3c(c2)OCO3)c(OC)c1` (stereo not given), the Potency result is “inactive”.

As to `CC1=C(\C=C/C(C)=C/C=C\C(C)=C\C(=O)O)C(C)(C)CCC1`, the activity change, negative = inhibition was 18.6% [at 20 µM].

Take `COc1cc(O)c(C(CC(=O)N2CCCC(C#N)C2)c2ccc3c(c2)OCO3)c(OC)c1` (stereo not given): the Potency entry was “inactive”.

Consider `Cc1cc(C)c2sc(NC(=O)c3ccc(N4C(=O)CCC4=O)cc3)nc2c1`, for which the Potency is 0.407 µM (active).

Take `COc1ccc2nc(NNC(=O)COc3ccccc3)sc2c1`: the Potency was 6.45 µM (active).

Take `Cc1cc(C)n(-c2nc(SCC(=O)O)c3c4c(sc3n2)CCCC4)n1`: the Potency was 18.2 µM (active).

`COc1cc(O)c(C(CC(=O)N2CCCC(CN3CCCCC3)C2)c2ccc3c(c2)OCO3)c(OC)c1` (stereo not given): the Potency result was “inactive”.
